FBPA Giardia inh – qHTS Assay for Inhibitors of Fructose-1,6-bisphosphate Aldolase from Giardia Lamblia. A8B2U2. purified Giardia FBPA. Potency, µM (highest dose often 59.6 µM), inactives show at the highest dose activity, negative = inhibition, most hits filed as inhibitors. 290,000 tested, 0.71% active. AID 2451, 2010; note: potency is the fitted concentration of half-maximal effect; % is set by controls: 0 for no effect and ±100 for the full control effect; nearly all actives have a fitted effect of over 55% in size
Target sequence (A8B2U2 whole entry, looked up): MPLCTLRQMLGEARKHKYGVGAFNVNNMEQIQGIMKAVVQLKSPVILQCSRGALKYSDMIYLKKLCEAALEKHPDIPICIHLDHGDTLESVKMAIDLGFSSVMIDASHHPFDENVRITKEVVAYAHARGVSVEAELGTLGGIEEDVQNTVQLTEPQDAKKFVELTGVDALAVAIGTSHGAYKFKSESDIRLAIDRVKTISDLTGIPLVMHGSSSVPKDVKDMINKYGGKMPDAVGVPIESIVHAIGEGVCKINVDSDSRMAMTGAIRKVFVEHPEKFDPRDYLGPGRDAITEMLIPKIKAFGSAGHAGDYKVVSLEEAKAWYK
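Giardia FBPA (40 nM reagent) was preincubated 10 min at RT with compound (up to 57.5 uM final), then substrate plus GAPDH/TPI/NAD/arsenate coupling system with diaphorase/resazurin was added; resorufin fluorescence (525/598 nm) was read after 20 min.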
CHX counter – Cycloheximide Counterscreen for Small Molecule Inhibitors of Shiga Toxin | 300,000 tested, 12% active | max response, % | AID 2314, 2010 | cell reporter, cycloheximide protein synthesis inhibition counterscreen; in the data active = max response mostly above about 13%, no sharp cut-off; inactive = mostly below about 14%; note: read at 38.3 µM for the half of the compounds with a filed dose; 0% is about no effect
Tb PYK inh – qHTS of Trypanosoma Brucei Inhibitors; TbPYK enzyme, Kinase-Glo Plus ATP luminescence, 45 min; Potency, µM (series often up to 76.8 µM), inactives show at the top dose activity, negative = inhibition, actives largely listed as inhibitors; 410,000 tested, 0.12% active; note: potency is the fitted concentration of half-maximal effect; % is set by controls: 0 for no effect and ±100 for the full control effect; nearly all actives have a fitted effect of over 50% in size
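ADP (130 uM final) triggers the TbPYK reaction after compound addition; incubation is 45 min at room temperature. Kinase-Glo Plus is then added and luminescence imaged. Normalized data are fitted to concentration-effect curves.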
LmPK inh – qHTS Assay for Inhibitors of Leishmania Mexicana Pyruvate Kinase (LmPK); Q27686; purified LmPK, Kinase-Glo ATP luminescence, 1 h; Potency, µM (highest dose often 57.5 µM), without a hit: at the highest dose activity change, negative = inhibition, usual class: inhibitors; 290,000 tested, 0.37% active; AID 1721, 2009; note: potency is the fitted concentration of half-maximal effect; % is set by controls: 0 for no effect and ±100 for the full control effect
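0.1 nM LmPK, 0.5 mM PEP, 0.1 mM ADP; 50 mM imidazole pH 7.2, 7 mM MgCl2, 50 mM KCl; 1 h RT. Kinase-Glo luminescence readout, normalized to no-enzyme (full inhibition) and uninhibited wells.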
Sm TGR block – qHTS Assay for the Inhibitors of Schistosoma Mansoni Peroxiredoxins. 360,000 tested, 3% active. Schistosoma mansoni thioredoxin glutathione reductase (TGR), Q962Y6. Potency, µM (titrated, usually from 114 µM), inactives show top-dose activity change, negative = inhibition, most hits filed as inhibitors. purified TGR, DTNB reduction, TNB absorbance 405 nm; note: potency is the fitted concentration of half-maximal effect; % is set by controls: 0 for no effect and ±100 for the full control effect; nearly all actives have a fitted effect of over 60% in size
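Kinetic colorimetric format: TGR-catalysed, NADPH-driven DTNB reduction monitored via TNB absorbance. Enzyme dispensed at 20 nM; compound exposure 15 min at room temperature before reaction start.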
Shiga toxin inh – A qHTS for Small Molecule Inhibitors of Shiga Toxin; Vero cells, Shiga toxin protein synthesis inhibition reporter; inhibition, % at 38.7 µM; 290,000 tested, 9.2% active; in the data active = inhibition mostly above about 28%, no sharp cut-off; inactive = mostly below about 43%; note: 0% is about no effect
* = called active by the depositor; [ ] = dose if it differs, or a comment. The sample as a whole holds a higher share of hits than the screen did. Unless noted, calls come from the whole dose curve; as a rule, active = well fitted curve in the direction sought with a large enough effect; inconclusive = small, poorly fitted or top-dose-only effect, or another doubt; inactive = no such curve, though single readings can be large; an effect the other way counts as inactive or inconclusive.

COc1ccc(-c2cc(C(=O)NCc3ccco3)c3ccccc3n2)cc1 was read as FBPA Giardia inh -1%, CHX counter 14*, Tb PYK inh -9%, LmPK inh 0%, Sm TGR block 40µM* and Shiga toxin inh 27.
`CCC(=Cc1ccccc1OC)c1ccncc1` gave Tb PYK inh -3%.
C=C(C)CN(CC)C(=O)c1ccc(OC2CCN(S(=O)(=O)N(C)C)CC2)cc1 was read as FBPA Giardia inh -3%, CHX counter 38*, Tb PYK inh -7%, LmPK inh 4%, Sm TGR block -13% and Shiga toxin inh 55*.
For N#Cc1sc(NCc2ccccc2)nc1Cl the results were FBPA Giardia inh -2%, CHX counter 19, Tb PYK inh -11%, LmPK inh 0%, Sm TGR block -5% and Shiga toxin inh 18.
For Cc1ccccc1NC(=S)NCc1ccco1 the results were FBPA Giardia inh 0%, CHX counter -3, Tb PYK inh -1%, LmPK inh -1%, Sm TGR block inconclusive and Shiga toxin inh 11.
Screening COc1cc(/C=C2/C(=N)N3C=CSC3=NC2=O)ccc1OCCCOc1ccccc1C returned CHX counter 10, Tb PYK inh -6%, LmPK inh 5%, Sm TGR block -2% and Shiga toxin inh 54*.
`CC(C)c1ccc(NC2CCCN(C(=O)c3ccnc(Cl)c3)C2)cc1` (stereo not given) gave FBPA Giardia inh -6%, CHX counter -3, Tb PYK inh -7%, LmPK inh 1%, Sm TGR block -7% and Shiga toxin inh -2.
CC(C)SCc1nc2ccccc2[nH]1 was read as FBPA Giardia inh -11%, CHX counter 15*, Tb PYK inh -1%, LmPK inh -12%, Sm TGR block 45% and Shiga toxin inh 14.
`N#C/C(=C\c1ccc2c(c1)OCCO2)C(=O)NC1CCCCC1` gave FBPA Giardia inh 1%, CHX counter 39*, Tb PYK inh 5%, LmPK inh 7%, Sm TGR block 7% and Shiga toxin inh 24.
`CC(C)CN1CCN(Cc2cn(C)c3ccccc23)CC1CCO` (stereo not given) gave FBPA Giardia inh -2%, CHX counter -1, Tb PYK inh 1%, LmPK inh 2%, Sm TGR block 89µM* and Shiga toxin inh -3.
For CC(C)[C@H](NC(=O)c1ccccc1)C(=O)OCc1nnc(-c2ccccc2)o1 the results were FBPA Giardia inh 13%, CHX counter 13, Tb PYK inh -7%, LmPK inh -1%[11.5 µM], Sm TGR block -30% and Shiga toxin inh 24.
For CCCNC(=O)COC(=O)c1cc(-c2ccc(OC)cc2)nc2ccccc12 the results were FBPA Giardia inh 2%, CHX counter 13*, Tb PYK inh -14%, LmPK inh 5%, Sm TGR block -1% and Shiga toxin inh 14.
Screening Cc1[nH]c(N=Nc2ccccc2)nc1N=Nc1ccccc1 returned FBPA Giardia inh 0%, CHX counter 14, Tb PYK inh -14%, LmPK inh -6%, Sm TGR block 4% and Shiga toxin inh 71*.
O=C(CSc1nnc(-c2ccc(O)cc2)o1)c1ccc(Br)cc1 was read as Tb PYK inh 0% and Sm TGR block 0%.
CN1CCCN(CC(O)COCc2cccs2)CC1 (stereo not given) was read as FBPA Giardia inh -4%, CHX counter -1, Tb PYK inh 12%, LmPK inh 1%, Sm TGR block 50µM* and Shiga toxin inh -13.
Screening CCCCN(CC)CCCNC(=O)CS(=O)(=O)Cc1nc(-c2ccc(C)cc2)oc1C returned Tb PYK inh 6% and Sm TGR block -15%.
`O=C(N/N=C/c1ccsc1)c1ccc2c(c1)OCO2` gave Tb PYK inh 3% and Sm TGR block -3%.
For O=C1OCC2OC(O)C(O)C(O)C2OC(=O)c2cc(O)c(O)c(O)c2-c2c(O)c(O)c3oc(=O)c4c(c(O)c(O)c5oc(=O)c2c3c54)-c2c1cc(O)c(O)c2O (stereo not given) the results were FBPA Giardia inh 4µM*, CHX counter -7, LmPK inh -16%, Sm TGR block 16µM* and Shiga toxin inh 1.
Oc1ccc(COC2CCN(Cc3ccccc3)C2)c2cccnc12 (stereo not given) was read as Sm TGR block 45µM*.
Screening O=C(N/N=C/c1cc(Br)cc(Cl)c1O)c1ccc2c(c1)OCO2 returned Tb PYK inh -4%.
O=C1NC(c2ccc(Br)cc2)Nc2sc3c(c21)CCC3 (stereo not given) was read as FBPA Giardia inh inconclusive, CHX counter 15, Tb PYK inh -21%, LmPK inh 3%, Sm TGR block 21% and Shiga toxin inh 23.
For Cc1ccc2nc(NC(=O)c3ccc4c(c3)OCO4)sc2c1 the results were FBPA Giardia inh -3%, CHX counter 62*, Tb PYK inh 1%, LmPK inh -9%, Sm TGR block -23% and Shiga toxin inh 76*.
For C[C@H](O)[C@@H]1C(=O)N2CCc3ccc(N4CCN(C)CC4)cc3[C@@H]2C[C@@H]1N(C)C(=O)c1ccco1 the results were Tb PYK inh 2%.
O=C(NC1=NCCS1)c1ccc(N2CCCC2=O)cc1 was read as FBPA Giardia inh 2%, CHX counter 11, Tb PYK inh 1%, LmPK inh 2%, Sm TGR block 9% and Shiga toxin inh 16.
CCCCNC(=O)NNC(=O)c1ccoc1C was read as FBPA Giardia inh 17%, CHX counter 53*, Tb PYK inh 10%, LmPK inh 4%, Sm TGR block 24% and Shiga toxin inh 62*.
`CCCc1ccc(OCc2nc(-c3ccc(NC(=O)c4ccco4)cc3)no2)cc1` gave FBPA Giardia inh 0%, CHX counter 47*, Tb PYK inh 4%, LmPK inh -15%, Sm TGR block 14% and Shiga toxin inh 57.
